High-throughput results deposited in PubChem by National Center for Advancing Translational Sciences (NCATS).
Methyltransferases: Primary Screen for Target Class Profiling of Small Molecule Inhibitors of Methyltransferases | 25,000 compounds, 3.9% hits | calls only at 40 µM | purified enzyme, MTase-Glo SAH luminescence; active compounds read low | AID 1745853, 2022; call rule not given here
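Each enzyme was reacted with SAM and its substrate, with compounds tested once at 40 uM; SAH formed was read by MTase-Glo luminescence.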
The depositor's hits bear a star; i = inactive; + = active, no number; ! = repeats disagree. Many of the other results were omitted from the sample, so hits are more common in it than they were. % is set by controls: 0 for no effect and ±100 for the full control effect.

SMILES | Methyltransferases
O=C(c1ccc(C2CCCNC2)cc1)N1CCCN(c2ccc(F)cc2)CC1 (stereo not drawn) | i
Cc1ccc2c(c1)C=Cc1cc(C)ccc1C2c1cn(Cc2ccc(C(=O)Nc3nn[nH]n3)o2)c(=O)[nH]c1=S | +
CCCN1C(=O)c2cc(C(=O)NCCN(C)C)nn2CC1(C)C(=O)NC1CCCC1 (stereo not drawn) | i
CN(CCN1C(=O)c2cc3sccc3n2CC1(C)C(=O)NC1CCCCCCC1)C1CCCCC1 (stereo not drawn) | i
Brc1c(Br)c(Br)c2[nH]cnc2c1Br | +
CC1(C(=O)NC2CCCCCCC2)Cn2c(cc3occc32)C(=O)N1CCc1ccc(Cl)cc1 (stereo not drawn) | i
CC1(C(=O)NCc2ccccc2)Cn2nc(-c3ccccc3)cc2C(=O)N1C1CC1 (stereo not drawn) | i
CC(C)(C)c1ccc(-c2nc3ccccc3[nH]2)cc1 | +
Cc1ccccc1Sc1ccc(/C=C2\SC(=S)NC2=O)cc1[N+](=O)[O-] | +
CC(C)N(CCCNC(=O)Nc1ccc(C(C)(C)C)cc1)C[C@H]1O[C@@H](n2cc(Br)c3c(N)ncnc32)[C@H](O)[C@@H]1O | +
CCOC(=O)c1cc2n(n1)CC(C)(C(=O)NC1CCC(C)CC1)N(c1ccccc1C)C2=O (stereo not drawn) | i
CNC(=O)CCn1ccc2cc(S(=O)(=O)N3CCC(C)CC3)ccc21 | i
Cn1c(=O)n(C)c2cc(S(=O)(=O)N3CCN(c4ccccn4)CC3)c(Cl)cc21 | i
COc1ccccc1CNC(=O)C1(C)Cn2nc(-c3ccccc3)cc2C(=O)N1Cc1ccc2c(c1)OCO2 (stereo not drawn) | i
O=S(=O)(NCCn1c(CCc2ccccc2)nc2ccccc21)c1ccc2c(c1)CCCC2 | i
Cc1ccc(C(=O)N(CC2CCN(Cc3ccccc3F)CC2)CC2CCCO2)s1 (stereo not drawn) | i
CN1C(=O)c2cc(C(=O)NCCc3cccs3)nn2CC1(C)C(=O)NC1CCCCCC1 (stereo not drawn) | i
O=C(NCCc1nc2cccnc2n1-c1ccccc1)c1cccnc1 | i
Cc1cccc(NC(=O)Cn2nc3n(C)c(=O)c4ccc(C(=O)NC5CCCC5)cc4n3c2=O)c1 | i
COc1ccc(OC)c(S(=O)(=O)N2CCC(N3C[C@H](OC)[C@@H]3c3ccncc3)CC2)c1 | i
Cn1c(=O)n(C)c2cc(S(=O)(=O)Nc3ccc(Cl)cc3)ccc21 | i
Cc1ccc(CN2C(=O)c3cc4occc4n3CC2(C)C(=O)NC2CCCCC2)cc1 (stereo not drawn) | i
COC(=O)c1ncn2c1C(=O)N(c1ccc(C(C)C)cc1)C(C)(C(=O)NCCCOC(C)C)C2 (stereo not drawn) | i
CCOc1ccc(CN2C(=O)c3cc4oc(C)cc4n3CC2(C)C(=O)NC2CCCCC2)cc1 (stereo not drawn) | i
Cc1ccc(NC(=O)CSc2nnc3n(CC(C)C)c(=O)c4ccccc4n23)c(Cl)c1 | i
SMILES | Methyltransferases
Cn1c(=O)n(C)c2cc(S(=O)(=O)N3CCN(c4ccc(F)cc4)CC3)ccc21 | i
Cc1cc(Nc2ccc(NC(=O)c3ccc(Nc4ccnc5ccccc45)cc3)cc2)nc(N)n1 | +
CC(C)c1cc2c(N3CCN(C4=NCC(C)(C)S4)CC3)ncnc2s1 | +
CSc1ccc(CCN2C(=O)c3ccc(-c4ccco4)n3CC2(C)C(=O)NC2CCCCC2)cc1 (stereo not drawn) | i
CN(CCc1ccc(Nc2ncc(-c3cccnc3)s2)cc1)Cc1ccccc1 | +
Cc1ccsc1C(=O)N1CCN(c2cc(-c3cccs3)[nH]n2)CC1 | i
OC[C@H]1O[C@@H](OC[C@H]2O[C@@H](OC/C=C/c3ccccc3)[C@H](O)[C@@H](O)[C@@H]2O)[C@@H](O)[C@@H]1O | i
COC(=O)/C=C/c1ccc(O[C@@H]2O[C@H](CO)[C@@H](O)[C@H](O)[C@H]2O)cc1 | i
O=C(O)c1cccc(CN2C(=O)/C(=C(\c3ccccc3)c3ccc(Cl)cc3)c3ccccc32)c1 | +
Cc1ccc(NC(=O)Cn2nc3n(C(C)C)c(=O)c4ccc(C(=O)NC(C)C)cc4n3c2=O)c(C)c1 | i
COC(=O)C1=CO[C@@H](O[C@@H]2O[C@H](COC(=O)/C=C/c3cc(OC)c(O)c(OC)c3)[C@@H](O)[C@H](O)[C@H]2O)[C@@H]2C(CO)=CC[C@H]12 | +
CCN(CC)CCOc1ccc(Nc2ncc3cc(-c4c(Cl)cccc4Cl)c(=O)n(C)c3n2)cc1 | +
CC(Oc1cc(-n2cnc3ccc(CN4CCN(C)CC4)cc32)sc1C(N)=O)c1ccccc1C(F)(F)F (stereo not drawn) | +
O=c1[nH]c2ccc(S(=O)(=O)Nc3ccc(Br)cc3F)cc2[nH]1 | i
CC(=O)Nc1cccc(-c2ccnc(-c3nnc(C)n3Cc3ccccc3)c2)c1 | i
O=C1NC(=O)C(c2cnc3ccccn23)=C1c1cn2c3c(cc(F)cc13)CN(C(=O)N1CCCCC1)CC2 | +
CC1(C(=O)NC2CCCCC2)Cn2c(cc3occc32)C(=O)N1Cc1cccc(F)c1 (stereo not drawn) | i
COCCN1C(=O)c2cc(-c3ccc(OC)cc3)nn2CC1(C)C(=O)NCc1ccccc1 (stereo not drawn) | i
Cn1c(=O)c2ccc(C(=O)NC3CCCC3)cc2n2c(SCc3cccc(Cl)c3)nnc12 | i
CCCN1C(=O)c2c(C(=O)NCc3ccc(OC)cc3)ncn2CC1(C)C(=O)NCc1ccc(F)cc1 (stereo not drawn) | i
Cn1c(=O)c2ccc(C(=O)NC3CCCCC3)cc2n2c(=O)n(CC(=O)Nc3ccccc3F)nc12 | i
O=C(Nc1ccccc1)N1Cc2c(sc3c2CCCC3)-n2cccc2C1c1ccccc1 (stereo not drawn) | i
CCc1ccccc1NC(=O)CN(C)S(=O)(=O)c1ccc2[nH]c3c(c2c1)CCCC3 | i
CC(C)CCNC(=O)C1(C)Cn2c(cc3ccccc32)C(=O)N1Cc1cccs1 (stereo not drawn) | i
CC1CCC2(C(=O)OC3OC(CO)C(O)C(O)C3O)CCC3(C)C(=CCC4C5(C)CC(O)C(O)C(C)(C(=O)O)C5CCC43C)C2C1(C)O (stereo not drawn) | i
SMILES | Methyltransferases
COc1ccc(CNC(=O)C(C)n2ccc3cc(S(=O)(=O)N4CCCCC4)ccc32)c(OC)c1 (stereo not drawn) | i
CC(C)CCn1c(=O)c2ccccc2n2c(=O)n(Cc3ccc(F)cc3Cl)nc12 | i
O=S(=O)(NCc1nc(-c2ccccc2Cl)no1)c1ccccc1 | i
COC(=O)COc1ccc2c(-c3ccccc3)cc(=O)oc2c1C | i
O=C(Cn1ccc2cc(S(=O)(=O)N3CCCCC3)ccc21)NCc1ccccn1 | i
CC(C)CNC(=O)c1ccc2c(=O)n(C(C)C)c3nn(Cc4ccc(F)cc4Cl)c(=O)n3c2c1 | i
O=C(C1CC2(CCNCC2)CN1)N1CCC(c2nc3ccccc3[nH]2)CC1 (stereo not drawn) | i
